The list is not random: actives were taken first. Their share in the collection is about 0.43%.
N370S GC mod = inhibitors or activators of N370S glucocerebrosidase for Gaucher disease | N370S GC spleen homogenate, 4MU-glucoside fluorescence | P04062 | AID 2101 | hit rate 0.092% among 330,000 | Potency, µM (series often up to 59.4 µM), for the others: top-dose activity change, negative = inhibition, usual class: inhibitors;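 note: potency is the fitted concentration of half-maximal effect; 0% = full enzyme activity and -100% = no enzyme basal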
aGlu spleen mod = lysosomal alpha-glucosidase (human) modulation; P10253; human spleen homogenate, 4-MU-alpha-glucoside fluorescence; Potency, µM (highest dose often 79.9 µM), for inactives: at the highest dose activity change, negative = inhibition, most hits filed as inhibitors; hit rate 0.006% among 240,000;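 note: potency is the fitted concentration of half-maximal effect; 0% = enzyme with vehicle and -100% = no enzyme basal signal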
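Compounds were titrated against alpha-glucosidase in spleen homogenate at pH 5.0, with 1 mM 4-methylumbelliferyl substrate for 40 min at 37 C. Reactions were quenched with pH 10 NaOH/glycine and fluorescence measured.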
GLA spleen mod = inhibitors or activators of human alpha-galactosidase in spleen homogenate | P06280 | human spleen homogenate, 4MU-alpha-Gal fluorescence, 40 min | Potency, µM (series often up to 80 µM), for the others: at the highest dose activity change, negative = inhibition, usual class: inhibitors | hit rate 0.008% among 240,000;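 note: potency is the fitted concentration of half-maximal effect; 0% = enzyme with vehicle and -100% = no enzyme basal signal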
Target sequence (P06280 32-429 limits assumed): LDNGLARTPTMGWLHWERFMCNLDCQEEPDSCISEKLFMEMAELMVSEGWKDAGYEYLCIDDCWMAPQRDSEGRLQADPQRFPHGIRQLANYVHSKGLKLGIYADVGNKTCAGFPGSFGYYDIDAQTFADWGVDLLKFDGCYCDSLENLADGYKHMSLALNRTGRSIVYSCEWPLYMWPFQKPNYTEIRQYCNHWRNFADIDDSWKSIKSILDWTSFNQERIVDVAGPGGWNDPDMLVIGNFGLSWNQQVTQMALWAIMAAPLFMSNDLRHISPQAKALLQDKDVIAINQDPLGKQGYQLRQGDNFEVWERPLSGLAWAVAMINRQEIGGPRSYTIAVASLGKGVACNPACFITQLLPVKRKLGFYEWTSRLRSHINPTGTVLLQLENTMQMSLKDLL
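Human spleen homogenate (1 ug) was the enzyme source, with 4-methylumbelliferyl-alpha-D-galactopyranoside (1 mM final) in pH 5.0 citrate buffer with 0.01% Tween-20. Compounds were titrated; after 40 min at 37C, NaOH/glycine stop, 4-MU fluorescence read; AC50 from Hill fits.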
GAA glycogen mod = alters human alpha-glucosidase cleavage of glycogen; recombinant GAA, glycogen substrate, Amplex Red glucose oxidase fluorescence; Potency, µM (titrated, usually from 76.4 µM), for the others: at the highest dose activity change, negative = inhibition, most hits filed as inhibitors; P10253; hit rate 0.38% among 300,000; AID 2100;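 note: potency is the fitted concentration of half-maximal effect; 0% = full enzyme reaction and -100% = no-enzyme basal signal; the screen sought inhibitors and activators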
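Natural-substrate format: glycogen cleavage by 4 nM human enzyme, glucose read by Amplex Red coupling (Ex 573, Em 610 nm). Normalized to enzyme and no-enzyme controls.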
GLA inh pH 4.5 = alpha-galactosidase A (human) inhibition, pH 4.5. P06280. purified enzyme, 4-MU-alpha-Gal fluorescence, pH 4.5. activity change, negative = inhibition, % at 105 µM. 230,000 tested, under 10 active;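 note: 0% = full activity with enzyme and -100% = basal without enzyme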
GAA inhib = inhibitors of human lysosomal alpha-glucosidase; P10253; Potency, µM (top dose mostly 76.9 µM), for inactives: at the top dose activity change, negative = inhibition, hits mostly inhibitors; purified human GAA, 4-MU-alpha-glucoside fluorescence; hit rate 0.005% among 200,000;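 note: potency is the fitted concentration of half-maximal effect; plate controls were uninhibited enzyme wells for no effect and no-enzyme background for full effect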
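AC50 values come from Hill fits of compound titrations (up to 77 uM) against 4 nM human enzyme. Substrate 4-methylumbelliferyl-alpha-D-pyranoside at 400 uM, pH 5.0 citrate buffer, 20 min room temperature; fluorescence Ex 365/Em 440 after alkaline stop.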
Numbers without * were called inactive; ? = inconclusive; / = no result shown; [ ] = remark or other dose. Calls come from the whole dose curve; as a rule, active = well fitted curve in the direction sought with a large enough effect; inconclusive = small, poorly fitted or top-dose-only effect, or another doubt; inactive = no such curve, though single readings can be large; an effect the other way counts as inactive or inconclusive.

SMILES | N370S GC mod | aGlu spleen mod | GLA spleen mod | GAA glycogen mod | GLA inh pH 4.5 | GAA inhib
CCOC(=O)C1=C(c2ccccc2)Nc2c(c(=O)n(C)c(=O)n2C)C1c1ccc(O)c(OC)c1 (stereo not drawn) | -10% | 1% | 6% | 32µM* | -16 | -1%
CCOc1ccccc1-c1nnc2n1N=C(c1cc(OC)ccc1OC)CS2 | 6% | 1% | -4% | / | / | /
COc1ccc(SCCN2CCN(CCc3ccccc3)CCC2=O)cc1 | -16% | -7% | -2% | / | / | /
N/N=c1\sc2ccccc2n1-c1ccccc1 | 5% | -7% | -11% | 20µM* | -19 | -3%
O=C(O)Cc1ccc2ocnc2c1 | -2% | -6% | 4% | 22µM* | -1 | 2%
Cc1ccc(CNc2ncnc3ccc(-c4c(C)noc4C)cc23)cc1 | -1% | -2% | -5% | / | / | /
O=C(C1=C[C@@H](c2ccc(C(F)(F)F)cc2)C[C@@H](OCc2ccc(CO)cc2)O1)N1CCN(Cc2ccc3c(c2)OCO3)CC1 | 10µM* | -16% | -5% | -7% | -13 | /
O=C(NNc1c2ccccc2nc2ccccc12)c1ccc(O)cc1O | -6% | -5% | -5% | 28µM* | 1 | -8%
Cc1ccc2nc(-c3ccc(O)cc3)c(Nc3ccc4c(c3)OCCO4)n2c1 | ? | 4% | 11% | 14µM* | -12 | 1%[15.4 µM]
N#CC1=C(N)C2=C(N3CCCCC3)CCCC2C1(C#N)C#N (stereo not drawn) | -3% | 1% | 0% | 22µM* | -2 | -3%
CC1(C)C([N+](=O)[O-])C(c2ccc(F)cc2)NC(c2ccc(F)cc2)C1[N+](=O)[O-] (stereo not drawn) | 7% | 1% | 5% | -3% | -8 | /
Cc1ccn2c(Nc3ccc4c(c3)OCO4)c(-c3ccco3)nc2c1 | / | / | / | 5µM* | / | /
Cc1ccc(-c2nc3cnccn3c2Nc2c(C)cccc2C)o1 | 11% | 0% | 0% | 3.5µM* | 9 | -11%[15.4 µM]
NC(=O)C(=CNc1nc(-c2ccc(Cl)c(Cl)c2)cs1)C(N)=O | -19% | -3% | 7% | 7.1µM* | 0 | /
COc1cc(CNc2ccc3c(c2)CCC3)cc(OC)c1O | 2% | -17% | -10% | 25µM* | 3 | 5%
C=C(CO)C1Cc2c(ccc3c2OC2COc4cc(OC)c(OC)cc4C2C3=O)O1 (stereo not drawn) | -21% | -2% | -7% | / | 3 | /
CC(C)C[C@H](NC(=O)[C@H](Cc1ccccc1)NC(=O)CNC(=O)[C@H](CCC(=O)O)NC(=O)[C@H](CCCNC(=N)N)NC(=O)[C@H](C)NC(=O)[C@H](C)NC(=O)[C@@H](N)CC(=O)O)C(=O)N[C@@H](CC(=O)O)C(=O)N[C@H](C(=O)N[C@@H](CC(C)C)C(=O)N[C@H](C(=O)N[C@H](C(=O)N[C@@H](CC(C)C)C(=O)N[C@@H](Cc1cnc[nH]1)C(=O)N[C@@H](CCCNC(=N)N)C(=O)N[C@@H](C)C(=O)NCC(=O)N[C@@H](C)C(=O)N[C@@H](CCCNC(=N)N)C(=O)O)C(C)C)C(C)C)[C@@H](C)O | -5% | 4% | 12% | / | / | /
CC(C)(C)NC(=O)C(c1ccncc1)N(Cc1cccs1)C(=O)c1csnn1 (stereo not drawn) | 14% | -2% | -2% | ? | 5 | /
CC(=O)NCCc1ccc(O)c(O)c1 | 0% | -1% | -5% | / | -3 | /
O=C(NCCN1CCOCC1)c1ccc(/C=C2\Sc3ccccc3N(Cc3ccccc3F)C2=O)cc1 | 1µM* | / | / | 2%[76.3 µM] | / | /
CCCCCCCCCCC(C)=O | -3% | -4% | -13% | / | / | /
CC(N)(C(=O)O)c1cccc(CC(=O)O)c1 (stereo not drawn) | 8% | 5% | -6% | / | / | /
Brc1ccc2nc(-c3ccncc3)c(NC3CCCC3)n2c1 | -16% | 2% | 7% | 9.9µM* | ? | -14%
CCn1ccnc1CN(C)Cc1cn(-c2cc(C)ccc2C)nc1-c1ccccc1 | 14µM* | -3% | -3% | 6% | -8 | /
COc1ccc(/C=N/Nc2nccnc2Cl)c(OC)c1 | -6% | -5% | -25% | ? | -1 | 7%
SMILES | N370S GC mod | aGlu spleen mod | GLA spleen mod | GAA glycogen mod | GLA inh pH 4.5 | GAA inhib
O=C1CC(N(O)c2ccccc2)C(=O)N1c1ccc(Cl)c(Cl)c1 (stereo not drawn) | 7% | -9% | 2% | ? | -1 | /
COc1cccc(-c2ccc3ncnc(N(C)C)c3c2)c1 | -16% | -8% | 50µM* | / | / | /
Oc1c(Cl)cc(Cl)c2c1NCCC2 | -5% | 5% | 0% | 14µM* | -4 | 3%
O=C(/C=C/c1ccc(O)cc1)OC[C@H]1O[C@@H](Oc2c(-c3ccc(O)cc3)oc3cc(O)cc(O)c3c2=O)[C@H](O)[C@@H](O)[C@@H]1O | -13% | 5% | -9% | / | / | /
COc1ccc(NC(=S)NNc2ccc([N+](=O)[O-])cc2S(=O)(=O)Nc2ccc(C)cc2C)cc1 | 22µM* | -2% | 1% | ? | -12 | ?
COc1ccc(Cn2c(C)nnc2-c2cnn(C)c2N)cc1 | 5% | ? | 28µM* | -1% | 12 | 5%
CSCC[C@H](NC(=O)[C@H](CO)NC(=O)[C@H](Cc1ccc(O)cc1)NC(=O)[C@@H](N)CO)C(=O)N[C@@H](CCC(=O)O)C(=O)N[C@@H](Cc1cnc[nH]1)C(=O)N[C@@H](Cc1ccccc1)C(=O)N[C@@H](CCCNC(=N)N)C(=O)N[C@@H](Cc1c[nH]c2ccccc12)C(=O)NCC(=O)N[C@@H](CCCCN)C(=O)N1CCC[C@H]1C(=O)N[C@H](C(=O)NCC(=O)N[C@@H](CCCCN)C(=O)N[C@@H](CCCCN)C(=O)N[C@@H](CCCNC(=N)N)C(=O)N[C@@H](CCCNC(=N)N)C(=O)N1CCC[C@H]1C(=O)N[C@H](C(=O)N[C@@H](CCCCN)C(=O)N[C@H](C(=O)N[C@@H](Cc1ccc(O)cc1)C(=O)N1CCC[C@H]1C(=O)O)C(C)C)C(C)C)C(C)C | -6% | 0% | 2% | / | / | /
O=[N+]([O-])/C(=C\Nc1ccccc1Cl)S(=O)(=O)c1ccccc1 | 16% | -6% | 14% | -11% | 9 | 6%
Cc1cccc(CNc2ncc(-c3cccc([N+](=O)[O-])c3)n2C)c1 | -4% | 3% | -2% | ? | 3 | -1%
COc1ccc2[nH]cc(CCNc3nc(-c4ccc(N(C)C)cc4)nc4ccccc34)c2c1 | ? | 2% | 23% | / | / | /
Cc1ccc(C)c(NC(=O)C2CCCN(S(=O)(=O)c3ccc4[nH]c(=O)ccc4c3)C2)c1 (stereo not drawn) | -23% | / | / | 32µM* | / | /
C=C[C@@H](C1=CC(=O)C(OC)=C(OC)C1=O)c1ccccc1 | -17% | -1% | -11% | / | -1 | /
CC(C)(C)c1cc(CNC2CS(=O)(=O)C[C@@H]2O)cc(C(C)(C)C)c1O (stereo partly drawn) | ? | 4% | 10% | 16µM* | 0 | 7%
COc1ccc(C(C)=O)c2c(O)cccc12 | -2% | 9% | 7% | 40µM* | -1 | 0%
O=c1[nH]c(CN2CCN(c3ccccc3O)CC2)nc2ccccc12 | -8% | 2% | 7% | 7.9µM* | -2 | ?
CCSC[C@H](NC(=O)[C@H](C)NC(=O)[C@@H](N)Cc1ccc(O)cc1)C(=O)N[C@@H](CC(=O)O)C(=O)N[C@H](C(=O)N[C@@H](C)C(=O)N[C@H](C(=O)N[C@@H](CSCC)C(=O)N[C@H](C(=O)N[C@H](C(=O)N[C@@H](Cc1cnc[nH]1)C(=O)N[C@@H](CCCNC(=N)N)C(=O)N[C@@H](CC(C)C)C(=O)N[C@@H](C)C(=O)NCC(=O)N[C@@H](CC(C)C)C(=O)N[C@@H](CC(C)C)C(=O)N[C@@H](CO)C(=O)N[C@@H](CCCNC(=N)N)C(=O)N[C@@H](CO)C(=O)NCC(=O)NCC(=O)N[C@H](C(=O)N[C@H](C(=O)N[C@@H](CCCCN)C(=O)N[C@@H](CC(N)=O)C(=O)N[C@@H](CC(N)=O)C(=O)N[C@@H](Cc1ccccc1)C(=O)N[C@H](C(=O)N1CCC[C@H]1C(=O)N[C@H](C(=O)N[C@@H](CC(N)=O)C(=O)N[C@H](C(=O)NCC(=O)N[C@@H](CO)C(=O)N[C@@H](CCCCN)C(=O)N[C@@H](C)C(=O)N[C@@H](Cc1ccccc1)C(N)=O)C(C)C)[C@@H](C)O)C(C)C)C(C)C)C(C)C)[C@@H](C)O)C(C)C)[C@@H](C)O)[C@@H](C)O | -21% | ? | -18% | / | / | /
COc1ccc(N2C(=O)CC(Nc3ccc(N4CCOCC4)cc3)C2=O)c(OC)c1 (stereo not drawn) | 25% | -4% | 4% | ? | 10 | ?
Cc1cc(=O)oc2c(CN(C)Cc3ccccc3)c(O)ccc12 | ? | ? | ? | -4% | ? | ?
O=C(Nc1ccc(N2CCOCC2)cc1)NC1CCCCC1 | 3% | -3% | -10% | ? | 0 | 1%
CCN(CC)CCC(c1ccc(N(C)C)cc1)c1c(OC)cc(OC)c2c1OC(=O)CC2c1ccc(N(C)C)cc1 (stereo not drawn) | ? | -11% | -6% | / | / | /

Compound activity as filed in PubChem.
